# SARS PLpro yeast – qHTS of Yeast-based Assay for SARS-CoV PLP; S. cerevisiae expressing SARS-CoV PLpro, growth rescue; Potency, µM (series often up to 32.9 µM), for the others: top-dose activity, positive = growth rescue, usual class: activators; 330,000 compounds, 0.19% hits; calls by dose curve; note: 0% is about no effect; nearly all actives have a fitted effect of over 55% in size
# Sm TGR inh – qHTS Assay for the Inhibitors of Schistosoma Mansoni Peroxiredoxins | Schistosoma mansoni thioredoxin glutathione reductase (TGR), Q962Y6 | 360,000 compounds, 3% hits | purified TGR, DTNB reduction, TNB absorbance 405 nm | Potency, µM (highest dose often 114 µM), without a hit: at the top dose activity change, negative = inhibition, most hits filed as inhibitors; active = well fitted inhibition curve with a large enough effect; inconclusive = small, poorly fitted or top-dose-only effect; inactive = no such curve, though single readings can be large or run the other way; note: % is set by controls: 0 for no effect and ±100 for the full control effect; nearly all actives have a fitted effect of over 60% in size
#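 First, TGR (20 nM dispensed) and NADPH were mixed with compound. Second, a 15 min room-temperature incubation followed. Third, further NADPH and then DTNB were added to start the reaction. Finally, TNB absorbance was monitored kinetically.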
# Numbers without * were called inactive; ? = inconclusive; nt = no result given; ! = not confirmed by another sample; [ ] = another dose, or the depositor's remark. Most compounds without a hit are left out; they make up all but 3% or so of the library. Potency is the fitted concentration of half-maximal effect.
SMILES,SARS PLpro yeast,Sm TGR inh
CCCCNC(=O)c1cccc(-n2cnc3cccnc32)c1C,nt,-0.2%
CCOC(=O)c1cc(S(=O)(=O)Nc2ccc(OC)cc2OC)cn1C,0.6%,56.2µM*
O=C1C2=C(CCCC2)C(=O)N1c1cccc(OCCBr)c1,9.1%,44.7µM*
CCSc1ncnc2c1sc1nc(-c3ccco3)c3c(c12)CC(C)(C)OC3,-13.1%,?
O=C(c1ccc2c(c1)OCO2)n1nnc2ccccc21,0.8%,10µM*
CCCN(CCC)CCCNC(=O)c1cc2c(=O)oc3ccc(C)cc3c2s1,nt,-25.5%
Cc1nnc(SCC2=C(C(=O)O)N3C(=O)C(NC(=O)c4cc(F)c(F)cc4Cl)C3SC2)s1 (stereo not drawn),2.5%,15.8µM*
COc1ccc2c(c1)CCc1c(C(=O)Nc3c(C)nn(Cc4ccc(Cl)c(Cl)c4)c3C)noc1-2,nt,-11.4%
CC(C)(C)c1ccc(OCC(=O)Nc2c(C(=O)c3ccc(F)cc3)oc3ccccc23)cc1,nt,4.2%
COc1ccc(C(=O)NCC(c2ccco2)S(=O)(=O)c2ccc(F)cc2)cc1 (stereo not drawn),nt,-12.2%
Cc1ccc(OCC(=O)c2cc(C)c(C)cc2C)c([N+](=O)[O-])n1,-4.1%,15.8µM*
O=C(NCc1ccco1)/C(=C\c1ccco1)NC(=O)c1ccco1,-0.4%,8.91µM*
COc1cccc(N2CCN(C(=O)c3ccc(Cn4c(=O)[nH]c5cc(OC)c(OC)cc5c4=O)cc3)CC2)c1,nt,-0.3%
CC(=O)C1=NOC2C(=O)N(c3ccc(Cl)cc3)C(=O)C12 (stereo not drawn),0.6%,3.55µM*
CNC1=C([N+](=O)[O-])CC([N+](=O)[O-])=C(N2CCNCC2)N1C,5.0%,14.1µM*
O=C(N[C@@H](Cc1ccc(O)cc1)C(=O)O)c1cccnc1,0.3%,50.1µM*
O=C(Cc1cccc2ccccc12)Nc1nnc(-c2cccc([N+](=O)[O-])c2)s1,13.5%,-8.6%
CCOC(=O)C1=NOC2C(=O)N(c3ccc(Cl)cc3Cl)C(=O)C12 (stereo not drawn),-0.2%,3.55µM*
CC(C)(C)NS(=O)(=O)c1ccc(CCC(=O)NCc2ccco2)cc1,2.1%,35.5µM*
NN/C(=C\[N+](=O)[O-])Nc1ccc(Cl)cc1,-2.2%,2.82µM*
Cc1cc(C)cc(NC(=O)C2CCCN(C(=O)c3cnn(-c4ccccc4)c3-n3cccc3)C2)c1 (stereo not drawn),nt,6.5%
CCn1nnnc1SCC(=O)NCc1ccco1,-2.4%,25.1µM*
Cc1ccccc1-n1c(SCC(=O)Nc2ccc(Cl)cc2Cl)nc(O)cc1=O,nt,-0.7%
Cc1ccc(C2=NN(C(=O)CCl)C(c3ccco3)C2)o1 (stereo not drawn),3.2%,7.08µM*
Cc1ccccc1CN1C(=O)c2ccccc2S(=O)c2ccc(C(=O)NCc3ccc(Cl)cc3)cc21 (stereo not drawn),nt,6.0%
SMILES,SARS PLpro yeast,Sm TGR inh
CCCC1O[C@@H]2C[C@H]3[C@@H]4CCC5=CC(=O)C=C[C@]5(C)[C@H]4[C@@H](O)C[C@]3(C)[C@]2(C(=O)CO)O1 (stereo partly drawn),3.0%,-0.7%
Cc1cccc(C)c1N1C(=O)CC(N(O)c2ccccc2)C1=O (stereo not drawn),-3.7%,14.1µM*
CC(C)N1C(=O)CC(Nc2cccc3cccc(N)c23)C1=O (stereo not drawn),-7.5%,?
CC1CC(C)CN(c2oc(-c3ccccc3F)nc2C#N)C1 (stereo not drawn),2.0%,7.5%
CCCn1c(SCC(=O)NCc2ccco2)nnc1C(C)C,-1.9%,?
CCOc1ccccc1CNCc1c(C(=O)O)c(C)n(Cc2ccc(Cl)cc2)c1C,nt,-0.1%
Cc1ccc(-c2cc(C(=O)NCCc3ccccc3)c3ccccc3n2)cc1C,nt,5.6%
CCOc1ccc(-n2c(=O)c3c(C)c(C)sc3n(Cc3cc(=O)n4cc(Cl)ccc4n3)c2=O)cc1,nt,10.0%
COc1ccc2[nH]c3c(c2c1)CCNC3c1ccc([N+](=O)[O-])o1 (stereo not drawn),-2.3%,0.891µM*
O=c1c2oc3ccccc3c2n(Cc2ccc(Cl)cc2)c(=O)n1Cc1ccc2c(c1)OCO2,nt,-0.6%
CCc1nc2ccccc2c(C(=O)OCC(=O)NCc2ccco2)c1C,-3.4%,35.5µM*
CCOC(=O)c1ccc(NC(=O)CCCc2nc(-c3cc(OC)c(OC)c(OC)c3)no2)cc1,nt,-5.3%
COc1ccc(C(CC(=O)Nc2ccc(F)c(Cl)c2)N2Cc3ccccc3C2=O)cc1OC (stereo not drawn),nt,3.2%
NC(=O)NOCc1ccccc1,2.7%,3.7%
CNC(=S)N/N=C(\C)c1ccc(C(C)(C)C)cc1,18.6%,3.3%
COc1ccc(NC(=O)CC2C(=O)N(c3ccccc3)C(=O)N2Cc2ccco2)cc1 (stereo not drawn),-4.2%,-13.0%
COC(=O)c1cscc1S(=O)(=O)Cc1ccccc1,3.3%,10µM*
O=C(COC(=O)c1n[nH]c2ccccc12)NC(=O)NCc1ccco1,1.9%,-31.6%
CCN1C(=O)c2ccccc2S(=O)(=O)c2ccc(C(=O)NCc3ccc(C)cc3)cc21,nt,-1.0%
O=C(Nc1ccc(Oc2ccccc2)cc1)c1ccc(F)c(S(=O)(=O)N2CCN(c3ccccc3F)CC2)c1,nt,-0.2%
COc1cccc(CNc2nc3c(-c4cccc(C)c4)nnn3c3ccccc23)c1,nt,0.9%
COc1cccc(OC(=O)CSc2nnc(-c3ccccc3OC)o2)c1,nt,-14.9%
Cn1c(=NC(=O)CS(=O)(=O)c2ccccc2)sc2ccccc21,-0.2%,0.3%
Cc1nc(SCC(=O)NCc2ccco2)c2c3c(sc2n1)CCCC3,-11.0%,-8.7%[11.4 µM]
Cc1nc(N2CCOCC2)c2c(C(=O)NCc3ccc(Cl)cc3)c(C)oc2n1,nt,3.7%
SMILES,SARS PLpro yeast,Sm TGR inh
Cc1cccc(Nc2nc(N)nc(CCl)n2)c1,-0.7%,14.1µM*
Cc1ccc(S(=O)(=O)/N=C2\C=C(Nc3ccc(O)cc3)C(=O)c3ccccc32)cc1,-0.8%,nt
CCCCN(CC)CCCNC(=O)c1c(C)oc2ncnc(N3CCOCC3)c12,nt,-1.6%
CC1=C/C(=C\c2ccc(Br)o2)C(=O)O1,2.9%,-31.9%
CCSc1ccccc1C(=O)N1CCCC1,8.6%,0.3%
COc1ccc(S(=O)(=O)N2CCN(Cc3nc4ccc(C)cc4o3)CC2)cc1,nt,-0.3%
COc1ccc(CNC(=O)c2cc3c(=O)n(Cc4ccco4)ccc3nc2C)c(OC)c1,nt,-18.7%
COc1cc(C)ccc1OCCSc1nc2ccc(NC(=O)c3ccccc3F)cc2s1,nt,4.6%
Cc1ccc(NNC(=O)c2ccno2)cc1Cl,-5.9%,-2.1%
Cn1cccc1/C=N/N1CCN(Cc2ccccc2Cl)CC1,-2.8%,50.1µM*
CCOC(=O)c1sc2ccccc2c1S(=O)(=O)Nc1ccc(N(C)C)cc1,nt,5.9%
Cc1ccc(-c2noc(C3CCCN(C(=O)c4ccccc4Br)C3)n2)o1 (stereo not drawn),-2.2%,?
O=C(Nc1nccs1)c1cnccn1,-2.2%,-0.4%
O=C1OCC2=C1C(c1cccc(Cl)c1)CC(=O)N2c1ccc(C(F)(F)F)cc1 (stereo not drawn),nt,-1.1%
CCCN1CCC(NC(=O)CC2C(=O)NCCN2Cc2ccccc2C)CC1 (stereo not drawn),0.2%,-14.1%
O=S(=O)(c1ccc(NC(=S)Nc2ccc(OC(F)F)cc2)cc1)N1CCOCC1,-13.9%,44.7µM*
CCOC(=O)C1CCCN(c2c(N3CCN(C)CC3)c(=O)c2=O)C1 (stereo not drawn),0.6%,5.62µM*
C[C@H](NC(=O)[C@@H]1CCC(=O)N1Cc1ccco1)c1ccccc1,0.6%,50.1µM*
COc1ccc(NC(=O)c2ccc(-c3ccc([N+](=O)[O-])cc3)o2)cc1,-4.7%,?
